According to PubChem BioAssay (NCATS):
Results filed as inconclusive are left out. Active and inactive are the calls of the source. The call rests on the fitted dose curve; in most records, active means well fitted inhibition curve with a large enough effect; inconclusive means small, poorly fitted or top-dose-only effect; inactive means flat fitted curve, though single readings scatter.

Key:
Test in all cases: qHTS profiling for inhibitors of Plasmodium falciparum proliferation (AID 504749); further: nearly all actives have a fitted effect of over 60% in size
Conditions in all cases: P. falciparum in erythrocytes, SYBR Green DNA, 72 h; series mostly up to 28.7 µM
CP247 = test system: CP247
In short: (§1)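 Quantitative HTS: compounds pinned into medium, infected erythrocytes added (0.3% parasitemia, 2.5% hematocrit), 72 h culture at 37 C under 5% CO2. Saponin/Triton lysis with SYBR Green I, overnight RT, then fluorescence read.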

CP250 = test system: CP250
In short: as §1

CP252 = test system: CP252
In short: as §1

CP256 = test system: CP256
In short: as §1

CP260 = test system: CP260
In short: as §1

CP262 = test system: CP262
In short: as §1

CP265 = test system: CP265
In short: as §1

CP266 = test system: CP266
In short: as §1

CP268 = test system: CP268
In short: as §1

CP269 = test system: CP269
In short: as §1

Measured: Potency
Potency means the concentration at half of the fitted maximal effect.

Cc1cn([C@H]2C[C@H](N=[N+]=[N-])[C@@H](CO)O2)c(=O)[nH]c1=O
inactive: all assays above

COc1ccc2[nH]cc(CCNC(C)=O)c2c1
inactive: all assays above

COc1ccccc1OCC(O)CN1CCN(CC(=O)Nc2c(C)cccc2C)CC1 (centres undefined)
inactive: all assays above

CN1CCN2c3ccccc3Cc3ccccc3C2C1 (centres undefined)
inactive: all assays above

Cn1cnc2c1c(=O)[nH]c(=O)n2C
inactive: all assays above

CS(=O)(=O)Nc1ccc([N+](=O)[O-])cc1Oc1ccccc1
inactive: all assays above

Cc1cc(C(C)(C)C)c(O)c(C)c1CC1=NCCN1
inactive: all assays above

O=C1N(c2ccccc2)c2ccccc2C1(Cc1ccncc1)Cc1ccncc1
inactive: all assays above

Clc1ccc2nsnc2c1NC1=NCCN1
inactive: all assays above

CC[N+](CC)(CC)CCOc1cccc(OCC[N+](CC)(CC)CC)c1OCC[N+](CC)(CC)CC
inactive: all assays above

C[C@](N)(Cc1ccc(O)c(O)c1)C(=O)O
inactive: all assays above

CN1C(C(=O)Nc2ccccn2)=C(O)c2ccccc2S1(=O)=O
inactive: all assays above

CC(C)Cc1ccc(C(C)C(=O)O)cc1 (centres undefined)
inactive: all assays above

NC(=O)OCC(COC(N)=O)c1ccccc1
inactive: all assays above

Cn1c(=O)c2[nH]cnc2n(C)c1=O
inactive: all assays above

CS(=O)(=O)CCNCc1ccc(-c2ccc3ncnc(Nc4ccc(OCc5cccc(F)c5)c(Cl)c4)c3c2)o1
not listed: CP268
inactive: all other assays above

CC(C)(C)C(=O)Oc1ccc(S(=O)(=O)Nc2ccccc2C(=O)NCC(=O)O)cc1
inactive: all assays above

Cc1cnc(C(=O)NCCc2ccc(S(=O)(=O)NC(=O)NC3CCCCC3)cc2)cn1
inactive: all assays above

N[C@@H](Cc1c[nH]c2ccc(O)cc12)C(=O)O
inactive: all assays above

COc1cc2c(c(OC)c1OC)-c1ccc(OC)c(=O)cc1[C@@H](NC(C)=O)CC2
inactive: all assays above

NCCS(=O)(=O)O
inactive: all assays above

NC(=O)NO
inactive: all assays above

CCOC(=O)C(C)(C)Oc1ccc(Cl)cc1
inactive: all assays above

Cn1c(=O)c2c(ncn2C)n(C)c1=O
inactive: all assays above

CN(C)c1nc(N(C)C)nc(N(C)C)n1
inactive: all assays above

O=c1c(-c2ccc(O)cc2)coc2cc(O)cc(O)c12
inactive: all assays above

COc1ccccc1N1CCN(CC(O)COc2cccc3ccccc23)CC1 (centres undefined)
inactive: all assays above

COc1nc(C)nc(Cl)c1NC1=NCCN1
not listed: CP266
inactive: all other assays above

NCCc1cnc[nH]1
inactive: all assays above

Cc1cc(C(C)(C)C)cc(C)c1CC1=NCCN1
not listed: CP268
inactive: all other assays above

CCCNCC(O)COc1ccccc1C(=O)CCc1ccccc1 (centres undefined)
active: CP247 1 µM | CP250 1 µM | CP252 0.631 µM | CP256 1 µM | CP260 0.891 µM | CP262 4.78 µM | CP265 0.355 µM | CP266 10.7 µM | CP268 4.26 µM | CP269 3.79 µM

CN1CCC(=C2c3ccccc3C=Cc3ccccc32)CC1
not listed: CP268 | CP269
inactive: all other assays above

CN(CCOc1ccc(NS(C)(=O)=O)cc1)CCc1ccc(NS(C)(=O)=O)cc1
inactive: all assays above

Nc1nnc(-c2cccc(Cl)c2Cl)c(N)n1
inactive: all assays above

NCCCCCC(=O)O
inactive: all assays above

CC(CCc1ccc(O)cc1)NCCc1ccc(O)c(O)c1 (centres undefined)
inactive: all assays above

Cc1ccc(C(=O)Nc2ccc(S(=O)(=O)O)c3cc(S(=O)(=O)O)cc(S(=O)(=O)O)c23)cc1NC(=O)c1cccc(NC(=O)Nc2cccc(C(=O)Nc3cc(C(=O)Nc4ccc(S(=O)(=O)O)c5cc(S(=O)(=O)O)cc(S(=O)(=O)O)c45)ccc3C)c2)c1
inactive: all assays above

NS(=O)(=O)c1cc2c(cc1Cl)NCNS2(=O)=O
inactive: all assays above

CC1(CN2CCC(n3c(=O)[nH]c4ccccc43)CC2)OCc2ccccc2-n2cccc21 (centres undefined)
inactive: CP262 | CP266

CCOC(=O)c1ncn2c1CN(C)C(=O)c1cc(F)ccc1-2
not listed: CP266
inactive: all other assays above

CC[C@@]1(O)C(=O)OCc2c1cc1n(c2=O)Cc2cc3c(CN(C)C)c(O)ccc3nc2-1
inactive: CP266
active: CP250 4.47 µM | CP260 6.31 µM | CP265 6.31 µM

OCCN1CCN(CCCN2c3ccccc3Sc3ccc(C(F)(F)F)cc32)CC1
active: CP247 11.2 µM | CP250 12.6 µM | CP252 10 µM | CP256 3.16 µM | CP260 7.94 µM | CP262 5.36 µM | CP265 11.2 µM | CP268 13.5 µM | CP269 6.01 µM
